Measurements: paper PMC7862700, “An all-to-all approach to the identification of sequence-specific readers for epigenetic DNA modifications on cytosine”

Columns and labels:
Test in all cases: DAPPL (digital affinity profiling via proximity ligation, sequencing); 10 mM Tris-HCl pH 7.5, 50 mM NaCl, 1 mM DTT, 4% glycerol, room temperature, 30 min; GST-TFs on glutathione beads, 16-mer random dsDNA library, 0.1% formaldehyde crosslink after washing; high values mean tight binding
Conditions in all cases: protein: recombinant; tags: N-terminal GST; dsDNA, one strand shown
FLI1 = molecular target: T1, FLI1 (Homo sapiens, UniProt Q01543 1-452)
T1 sequence: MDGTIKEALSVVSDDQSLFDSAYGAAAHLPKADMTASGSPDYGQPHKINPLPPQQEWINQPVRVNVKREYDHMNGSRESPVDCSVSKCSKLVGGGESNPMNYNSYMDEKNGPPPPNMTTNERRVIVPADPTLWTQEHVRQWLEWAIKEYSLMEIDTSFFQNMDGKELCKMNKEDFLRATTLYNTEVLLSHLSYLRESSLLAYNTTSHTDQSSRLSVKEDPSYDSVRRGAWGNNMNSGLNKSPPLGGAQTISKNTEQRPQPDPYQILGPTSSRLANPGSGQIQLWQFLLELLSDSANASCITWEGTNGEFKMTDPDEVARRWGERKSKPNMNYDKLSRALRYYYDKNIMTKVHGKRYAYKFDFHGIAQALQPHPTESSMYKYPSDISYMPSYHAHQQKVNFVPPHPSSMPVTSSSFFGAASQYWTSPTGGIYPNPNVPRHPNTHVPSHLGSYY
Outline: (§1)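 Binding signal is each hexamer's read frequency for a factor divided by its frequency in the tag-only sample. The factors were GST-fused human transcription factors from yeast, captured on glutathione beads, DNA-barcoded and pooled with that sample. Pools were incubated with 200 nmole of a random double-stranded 16-mer DNA library in Tris/NaCl/DTT/glycerol buffer at room temperature for 30 min, then washed, crosslinked with 0.1% formaldehyde, proximity-ligated with BsaI/T4 ligase (1 h, 37 °C), PCR-amplified and sequenced on an Illumina NextSeq500.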

ELK1 = molecular target: T2, ELK1 (Homo sapiens, UniProt P19419 1-428)
T2 sequence: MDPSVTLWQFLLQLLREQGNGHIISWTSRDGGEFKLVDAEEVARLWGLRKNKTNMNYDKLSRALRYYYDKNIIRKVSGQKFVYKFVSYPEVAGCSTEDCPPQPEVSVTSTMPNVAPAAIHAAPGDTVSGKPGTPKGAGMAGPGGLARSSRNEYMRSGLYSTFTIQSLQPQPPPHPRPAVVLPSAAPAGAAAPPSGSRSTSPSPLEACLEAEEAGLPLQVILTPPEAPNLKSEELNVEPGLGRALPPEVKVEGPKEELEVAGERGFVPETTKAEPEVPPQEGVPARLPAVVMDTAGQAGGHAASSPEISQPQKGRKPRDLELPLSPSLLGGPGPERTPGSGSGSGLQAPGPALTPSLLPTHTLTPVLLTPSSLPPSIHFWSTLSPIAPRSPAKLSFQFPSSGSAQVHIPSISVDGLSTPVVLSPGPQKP
Outline: as §1

GABPA = molecular target: T3, GABPA (Homo sapiens, UniProt Q06546 1-454)
T3 sequence: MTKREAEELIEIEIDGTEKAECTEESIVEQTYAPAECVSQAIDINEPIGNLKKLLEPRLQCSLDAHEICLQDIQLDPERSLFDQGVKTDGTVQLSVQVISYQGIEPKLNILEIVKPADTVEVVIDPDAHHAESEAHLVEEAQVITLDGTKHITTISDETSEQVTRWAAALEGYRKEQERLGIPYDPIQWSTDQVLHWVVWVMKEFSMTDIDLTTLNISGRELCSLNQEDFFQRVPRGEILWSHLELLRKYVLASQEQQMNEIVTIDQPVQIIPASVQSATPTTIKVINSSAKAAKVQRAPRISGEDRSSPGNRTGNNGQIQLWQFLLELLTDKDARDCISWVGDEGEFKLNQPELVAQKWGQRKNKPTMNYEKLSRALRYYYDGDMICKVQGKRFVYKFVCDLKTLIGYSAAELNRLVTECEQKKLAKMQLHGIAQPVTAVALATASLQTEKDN
Outline: as §1

ERG = molecular target: T4, ERG (Homo sapiens, UniProt P11308 1-479)
T4 sequence: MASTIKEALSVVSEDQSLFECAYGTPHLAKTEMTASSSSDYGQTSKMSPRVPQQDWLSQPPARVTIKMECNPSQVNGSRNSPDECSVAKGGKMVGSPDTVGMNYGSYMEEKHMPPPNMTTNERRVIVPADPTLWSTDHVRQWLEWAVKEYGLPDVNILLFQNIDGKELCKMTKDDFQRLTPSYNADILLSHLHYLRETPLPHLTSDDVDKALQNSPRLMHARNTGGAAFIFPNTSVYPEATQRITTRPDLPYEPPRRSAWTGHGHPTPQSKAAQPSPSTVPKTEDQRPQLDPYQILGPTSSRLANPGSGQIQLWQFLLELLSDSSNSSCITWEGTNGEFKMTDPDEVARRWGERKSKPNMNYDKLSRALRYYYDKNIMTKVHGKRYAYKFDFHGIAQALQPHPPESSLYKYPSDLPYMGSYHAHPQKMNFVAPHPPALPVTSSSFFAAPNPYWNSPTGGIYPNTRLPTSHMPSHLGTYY
Outline: as §1

ELF1 = ELF1 (Homo sapiens, UniProt P32519 1-619)
Outline: as §1

EHF = molecular target: T5, EHF (Homo sapiens, UniProt Q9NZC4 1-300)
T5 sequence: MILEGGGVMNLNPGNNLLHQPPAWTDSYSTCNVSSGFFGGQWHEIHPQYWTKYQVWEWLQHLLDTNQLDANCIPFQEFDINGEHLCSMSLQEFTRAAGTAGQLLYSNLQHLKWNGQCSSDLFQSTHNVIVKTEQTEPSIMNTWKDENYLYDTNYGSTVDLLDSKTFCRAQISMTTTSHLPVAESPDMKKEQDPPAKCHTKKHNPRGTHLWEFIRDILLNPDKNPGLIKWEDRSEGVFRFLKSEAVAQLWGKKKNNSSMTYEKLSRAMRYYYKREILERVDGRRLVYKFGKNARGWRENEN
Outline: as §1

SPI1 = SPI1 (Homo sapiens, UniProt P17947 1-270)
Outline: as §1

SPIB = SPIB (Homo sapiens, UniProt Q01892 1-262)
Outline: as §1

ELK3 = molecular target: T6, ELK3 (Homo sapiens, UniProt P41970 1-407)
T6 sequence: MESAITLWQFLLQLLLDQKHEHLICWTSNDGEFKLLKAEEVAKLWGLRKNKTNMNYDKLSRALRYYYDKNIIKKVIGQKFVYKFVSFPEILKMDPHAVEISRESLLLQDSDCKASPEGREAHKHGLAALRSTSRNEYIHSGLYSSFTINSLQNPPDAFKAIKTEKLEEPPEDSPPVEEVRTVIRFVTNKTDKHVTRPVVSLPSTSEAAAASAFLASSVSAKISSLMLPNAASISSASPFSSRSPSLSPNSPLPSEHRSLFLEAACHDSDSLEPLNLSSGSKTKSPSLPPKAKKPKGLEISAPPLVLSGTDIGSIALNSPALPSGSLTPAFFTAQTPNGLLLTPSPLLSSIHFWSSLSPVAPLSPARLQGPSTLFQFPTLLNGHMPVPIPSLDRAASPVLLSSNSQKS
Outline: as §1

Sequence of SPIB (Q01892 whole entry): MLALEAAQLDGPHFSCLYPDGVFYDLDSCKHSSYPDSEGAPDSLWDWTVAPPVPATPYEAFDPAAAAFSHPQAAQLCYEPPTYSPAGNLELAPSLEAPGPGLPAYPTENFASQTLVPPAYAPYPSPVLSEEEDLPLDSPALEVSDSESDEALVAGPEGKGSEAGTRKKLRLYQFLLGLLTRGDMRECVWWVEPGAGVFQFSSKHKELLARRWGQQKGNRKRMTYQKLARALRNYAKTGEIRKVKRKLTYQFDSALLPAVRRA
Sequence of ELF1 (P32519 whole entry): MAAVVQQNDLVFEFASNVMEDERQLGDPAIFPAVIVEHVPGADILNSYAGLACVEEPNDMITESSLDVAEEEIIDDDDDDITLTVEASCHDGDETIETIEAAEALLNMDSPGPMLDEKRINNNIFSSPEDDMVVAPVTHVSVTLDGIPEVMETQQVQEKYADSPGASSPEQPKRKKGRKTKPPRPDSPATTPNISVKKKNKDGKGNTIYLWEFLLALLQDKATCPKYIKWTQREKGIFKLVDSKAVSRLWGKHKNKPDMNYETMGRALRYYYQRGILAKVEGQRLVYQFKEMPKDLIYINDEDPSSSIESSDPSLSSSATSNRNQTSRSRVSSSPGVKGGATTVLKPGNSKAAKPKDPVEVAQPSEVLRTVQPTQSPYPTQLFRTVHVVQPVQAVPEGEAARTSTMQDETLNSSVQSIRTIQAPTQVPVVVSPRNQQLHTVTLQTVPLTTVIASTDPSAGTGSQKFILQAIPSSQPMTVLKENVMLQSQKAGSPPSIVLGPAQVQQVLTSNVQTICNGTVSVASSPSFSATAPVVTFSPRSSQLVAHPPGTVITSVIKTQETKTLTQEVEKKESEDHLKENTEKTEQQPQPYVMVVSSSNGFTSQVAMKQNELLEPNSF

Sequence: TTTGCG
- binding signal (FLI1): 1.27 fold enrichment (6-mer frequency, TF over GST control)
- binding signal (ELK1): 1.29 fold enrichment (6-mer frequency, TF over GST control)
- binding signal (GABPA): 1.26 fold enrichment (6-mer frequency, TF over GST control)
- binding signal (ERG): 1.14 fold enrichment (6-mer frequency, TF over GST control)
- binding signal (ELF1): 1.27 fold enrichment (6-mer frequency, TF over GST control)
- binding signal (EHF): 1.19 fold enrichment (6-mer frequency, TF over GST control)
- binding signal (SPI1): 1.32 fold enrichment (6-mer frequency, TF over GST control)
- binding signal (SPIB): 1.19 fold enrichment (6-mer frequency, TF over GST control)
- binding signal (ELK3): 1.11 fold enrichment (6-mer frequency, TF over GST control)

Sequence: ACATCT
- binding signal (FLI1): 1.39 fold enrichment (6-mer frequency, TF over GST control)
- binding signal (ELK1): 1.35 fold enrichment (6-mer frequency, TF over GST control)
- binding signal (GABPA): 1.35 fold enrichment (6-mer frequency, TF over GST control)
- binding signal (ERG): 1.34 fold enrichment (6-mer frequency, TF over GST control)
- binding signal (ELF1): 1.38 fold enrichment (6-mer frequency, TF over GST control)
- binding signal (EHF): 1.3 fold enrichment (6-mer frequency, TF over GST control)
- binding signal (SPI1): 1.4 fold enrichment (6-mer frequency, TF over GST control)
- binding signal (SPIB): 1.27 fold enrichment (6-mer frequency, TF over GST control)
- binding signal (ELK3): 1.44 fold enrichment (6-mer frequency, TF over GST control)

Sequence: AATGCT
- binding signal (FLI1): 1.16 fold enrichment (6-mer frequency, TF over GST control)
- binding signal (ELK1): 1.17 fold enrichment (6-mer frequency, TF over GST control)
- binding signal (GABPA): 1.14 fold enrichment (6-mer frequency, TF over GST control)
- binding signal (ERG): 1.16 fold enrichment (6-mer frequency, TF over GST control)
- binding signal (ELF1): 1.16 fold enrichment (6-mer frequency, TF over GST control)
- binding signal (EHF): 1.14 fold enrichment (6-mer frequency, TF over GST control)
- binding signal (SPI1): 1.12 fold enrichment (6-mer frequency, TF over GST control)
- binding signal (SPIB): 1.16 fold enrichment (6-mer frequency, TF over GST control)
- binding signal (ELK3): 1.12 fold enrichment (6-mer frequency, TF over GST control)

Sequence: TCCTTC
- binding signal (FLI1): 2.2 fold enrichment (6-mer frequency, TF over GST control)
- binding signal (ELK1): 2 fold enrichment (6-mer frequency, TF over GST control)
- binding signal (GABPA): 2.01 fold enrichment (6-mer frequency, TF over GST control)
- binding signal (ERG): 2.44 fold enrichment (6-mer frequency, TF over GST control)
- binding signal (ELF1): 2.05 fold enrichment (6-mer frequency, TF over GST control)
- binding signal (EHF): 2 fold enrichment (6-mer frequency, TF over GST control)
- binding signal (SPI1): 2.15 fold enrichment (6-mer frequency, TF over GST control)
- binding signal (SPIB): 2.16 fold enrichment (6-mer frequency, TF over GST control)
- binding signal (ELK3): 2.3 fold enrichment (6-mer frequency, TF over GST control)

Sequence: TTAAGC
- binding signal (FLI1): 1.18 fold enrichment (6-mer frequency, TF over GST control)
- binding signal (ELK1): 1.18 fold enrichment (6-mer frequency, TF over GST control)
- binding signal (GABPA): 1.24 fold enrichment (6-mer frequency, TF over GST control)
- binding signal (ERG): 1.15 fold enrichment (6-mer frequency, TF over GST control)
- binding signal (ELF1): 1.18 fold enrichment (6-mer frequency, TF over GST control)
- binding signal (EHF): 1.13 fold enrichment (6-mer frequency, TF over GST control)
- binding signal (SPI1): 1.1 fold enrichment (6-mer frequency, TF over GST control)
- binding signal (SPIB): 1.08 fold enrichment (6-mer frequency, TF over GST control)
- binding signal (ELK3): 1.18 fold enrichment (6-mer frequency, TF over GST control)

Sequence: GCTATA
- binding signal (FLI1): 1.17 fold enrichment (6-mer frequency, TF over GST control)
- binding signal (ELK1): 1.11 fold enrichment (6-mer frequency, TF over GST control)
- binding signal (GABPA): 1.16 fold enrichment (6-mer frequency, TF over GST control)
- binding signal (ERG): 1.16 fold enrichment (6-mer frequency, TF over GST control)
- binding signal (ELF1): 1.19 fold enrichment (6-mer frequency, TF over GST control)
- binding signal (EHF): 1.16 fold enrichment (6-mer frequency, TF over GST control)
- binding signal (SPI1): 1.09 fold enrichment (6-mer frequency, TF over GST control)
- binding signal (SPIB): 1.25 fold enrichment (6-mer frequency, TF over GST control)
- binding signal (ELK3): 1.24 fold enrichment (6-mer frequency, TF over GST control)

Sequence: AACAAT
- binding signal (FLI1): 1.31 fold enrichment (6-mer frequency, TF over GST control)
- binding signal (ELK1): 1.29 fold enrichment (6-mer frequency, TF over GST control)
- binding signal (GABPA): 1.32 fold enrichment (6-mer frequency, TF over GST control)
- binding signal (ERG): 1.28 fold enrichment (6-mer frequency, TF over GST control)
- binding signal (ELF1): 1.29 fold enrichment (6-mer frequency, TF over GST control)
- binding signal (EHF): 1.26 fold enrichment (6-mer frequency, TF over GST control)
- binding signal (SPI1): 1.32 fold enrichment (6-mer frequency, TF over GST control)
- binding signal (SPIB): 1.29 fold enrichment (6-mer frequency, TF over GST control)
- binding signal (ELK3): 1.32 fold enrichment (6-mer frequency, TF over GST control)
